Over roughly 33,000 sequences, “e-score” has its median near -0.05; the highest 2% begin near 0.38. The full list was thinned out, with the highest values kept by preference.

The results in this text go back to PMC10668032, “Altered binding affinity of SIX1-Q177R correlates with enhanced WNT5A and WNT pathway effector expression in Wilms tumor”.

The experiment addresses T1, SIX1-Q177R homeodomain (human, UniProt Q15475 108-198, Q177R).
T1 sequence: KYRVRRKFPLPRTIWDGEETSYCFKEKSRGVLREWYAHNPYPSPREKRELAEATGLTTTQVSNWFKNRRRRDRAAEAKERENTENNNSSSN
As to the kind of experiment: universal protein binding microarray; Universal all-10-mer PBM (8x60K, AMADID 030236), 300 nM GST-tagged protein, Alexa Fluor 488 anti-GST; buffer, salt, pH and temperature not stated (as in Berger); high values mean tight binding. As to conditions: protein: ivt; tags: N-terminal GST; dsDNA, one strand shown. The method, boiled down: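 Homeodomains carrying a GST tag were produced by in vitro transcription/translation, then quantified by anti-GST western blot against a recombinant GST standard curve. Duplicate applications at 300 nM final concentration were made to universal 'all 10-mer' protein binding microarrays in 8×60K format. The Universal PBM Analysis Suite was used to express binding as 8-mer E-scores.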
In the case of CTGGGTAC, the binding signal was 0.278 ± 0.0111 E-score.
The figure for CAGGGTAC is 0.162 ± 0.0178 E-score; for CACGTACG it is 0.167 ± 0.0161 E-score.
As for ATTGCGTG, the figure is 0.183 ± 0.0294 E-score; as for CACCGGAG, 0.328 ± 0.00104 E-score.
The figure for AAGGTGTC is 0.4706 ± 0.00267 E-score.
As for AACACTAC, the binding signal is 0.381 ± 0.0184 E-score.
ACCCCGTG: the binding signal is 0.356 ± 0.0239 E-score.
The figure for AGTACACG is 0.4259 ± 0.00113 E-score; for GGCGAGAC it is 0.168 ± 0.0212 E-score.
As for CCGACCAC, the figure is 0.192 ± 0.0175 E-score.
In the case of ACATGACA, the binding signal was found to be 0.179 ± 0.0207 E-score.
As for GATACCGC, the figure is 0.293 ± 0.00845 E-score; as for AACCCCGG, 0.2652 ± 0.00233 E-score.
As for CACCATGG, the figure is 0.343 ± 0.0218 E-score; as for CACACGGG, 0.332 ± 0.0383 E-score.
As for CGTATACA, the figure is 0.241 ± 0.0194 E-score; as for CCAATTTA, 0.238 ± 0.0221 E-score; as for AGTCGGTG, 0.297 ± 0.0328 E-score.
In the case of GACACTCC, the binding signal was 0.43377 ± 0.000417 E-score.
In the case of GACGACCC, the binding signal is 0.158 ± 0.0499 E-score.
As for AACACGGA, the figure is 0.372 ± 0.0198 E-score; as for CGAACCCC, 0.238 ± 0.0417 E-score; as for ACCAACGA, 0.187 ± 0.00325 E-score.
The figure for GGCGTACA is 0.283 ± 0.0225 E-score; for AGGTGTTG it is 0.448 ± 0.00602 E-score; for CGGGTCAC it is 0.246 ± 0.0313 E-score.
The figure for ACACCGGG is 0.4843 ± 0.00112 E-score; for AATGGGTG it is 0.281 ± 0.0496 E-score; for CCGAGCAC it is 0.178 ± 0.0032 E-score.
In the case of GGATACAA, the binding signal was determined as 0.161 ± 0.00762 E-score.
The figure for AGTAGGGG is 0.196 ± 0.0406 E-score; for ACCACACT it is 0.2703 ± 0.00247 E-score; for CGAGTACC it is 0.168 ± 0.00651 E-score.
As for GAACACAC, the figure is 0.319 ± 0.0348 E-score.
The figure for AACCGTGT is 0.3792 ± 0.0033 E-score; for ACCCGGAC it is 0.171 ± 0.0263 E-score; for AGACCCCC it is 0.214 ± 0.0497 E-score.
In the case of AGCGTGTA, the binding signal was found to be 0.419 ± 0.0156 E-score.
In the case of ACGCCACG, the binding signal turned out to be 0.171 ± 0.0126 E-score.
As for TGTAGAAA, the figure is 0.225 ± 0.0216 E-score; as for ACACGCGT, 0.402 ± 0.0109 E-score; as for ATTGGTGC, 0.1599 ± 0.00112 E-score.
Consider GGGTCATA, for which the binding signal was 0.237 ± 0.0329 E-score.
The figure for ACACCTTG is 0.44 ± 0.00935 E-score; for AGGGTGTG it is 0.4 ± 0.015 E-score.
Turning to AATACACA, the binding signal came to 0.188 ± 0.0145 E-score.
The figure for CCCCTGAG is 0.16 ± 0.00444 E-score; for AGTGTTAA it is 0.394 ± 0.0556 E-score; for AAAGAGTG it is 0.186 ± 0.0198 E-score.
GTGTATGA: the binding signal came out at 0.412 ± 0.0071 E-score.
As for TGCAGACA, the figure is 0.167 ± 0.00968 E-score; as for ACACTGTA, 0.3506 ± 0.0019 E-score.
With TAAACACA, the binding signal came to 0.214 ± 0.0172 E-score.
As for ACACTCGG, the figure is 0.408 ± 0.0187 E-score; as for CACTCAAG, 0.264 ± 0.00106 E-score; as for GGGGTTGA, 0.2 ± 0.025 E-score.
The figure for AACACGCC is 0.366 ± 0.013 E-score; for GATACTGC it is 0.158 ± 0.0138 E-score.
For the sequence CCTACACA, the binding signal amounted to 0.18 ± 0.0508 E-score.
As for CCGCGAAA, the figure is 0.167 ± 0.0237 E-score; as for ATTAAAAC, 0.158 ± 0.019 E-score; as for GTGGATCA, 0.161 ± 0.0203 E-score.
As for AGAGTATC, the figure is 0.238 ± 0.0465 E-score.
Turning to GACACTTA, the binding signal is 0.383 ± 0.00709 E-score.
Regarding CACGGAGC, the binding signal was found to be 0.163 ± 0.00672 E-score.
The figure for GGGAACAC is 0.368 ± 0.0116 E-score.
Regarding CACGTGTC, the binding signal was found to be 0.398 ± 0.00923 E-score.
The figure for ACTACGTG is 0.21 ± 0.0113 E-score; for AGGTGTAA it is 0.463 ± 0.021 E-score.
As for CTATTTAC, the binding signal was found to be 0.1742 ± 0.000191 E-score.
The figure for AAGCACCG is 0.175 ± 0.0203 E-score; for CAGTGCAC it is 0.183 ± 0.0019 E-score; for CACCGCCC it is 0.3 ± 0.0125 E-score.
The figure for ACACGGGA is 0.411 ± 0.00748 E-score; for ATGGACAC it is 0.419 ± 0.00799 E-score.
As for CGTGAACC, the binding signal was 0.17 ± 0.0126 E-score.
As for CACCTTGG, the figure is 0.344 ± 0.0104 E-score; as for CTGCGACA, 0.195 ± 0.00854 E-score.
As for ACGGTGTG, the figure is 0.367 ± 0.0153 E-score.
For the sequence TACTCCAA, the binding signal came out at 0.198 ± 0.0212 E-score.
As for GGGGTCTA, the binding signal was found to be 0.229 ± 0.0526 E-score.
As for CACTGAGG, the figure is 0.227 ± 0.0197 E-score.
As for ACACACCT, the figure is 0.386 ± 0.00817 E-score; as for TGTGTTAA, 0.171 ± 0.00303 E-score.
As for GCCACACC, the figure is 0.367 ± 0.0389 E-score.
